Assays:
[1] = test system: Tyrosine-protein kinase ABL1 (Homo sapiens), P00519 [E255K]; details: at 0.1 µM
[2] = test system: Tyrosine-protein kinase ABL1 (Homo sapiens), P00519 [E255K]; details: at 1 µM
[3] = test system: Tyrosine-protein kinase ABL1 (Homo sapiens), P00519 [H396P]; details: at 0.1 µM
[4] = test system: Tyrosine-protein kinase ABL1 (Homo sapiens), P00519 [H396P]; details: at 1 µM
[5] = test system: Tyrosine-protein kinase ABL1 (Homo sapiens), P00519 [M351T]; details: at 0.1 µM
[6] = test system: Tyrosine-protein kinase ABL1 (Homo sapiens), P00519 [M351T]; details: at 1 µM
[7] = test system: Tyrosine-protein kinase ABL1 (Homo sapiens), P00519 [Q252H]; details: at 0.1 µM
[8] = test system: Tyrosine-protein kinase ABL1 (Homo sapiens), P00519 [Q252H]; details: at 1 µM
[9] = test system: Tyrosine-protein kinase ABL1 (Homo sapiens), P00519 [T315I]; details: at 0.1 µM
[10] = test system: Tyrosine-protein kinase ABL1 (Homo sapiens), P00519 [T315I]; details: at 1 µM
[11] = test system: Tyrosine-protein kinase ABL1 (Homo sapiens), P00519 [Y253F]; details: at 0.1 µM
[12] = test system: Tyrosine-protein kinase ABL1 (Homo sapiens), P00519 [Y253F]; details: at 1 µM
[13] = molecular target: Tyrosine-protein kinase ABL1 (Homo sapiens) (UniProt P00519); details: at 0.1 µM
[14] = molecular target: Tyrosine-protein kinase ABL1 (Homo sapiens) (UniProt P00519); details: at 1 µM
[15] = molecular target: ALK tyrosine kinase receptor (Homo sapiens) (UniProt Q9UM73); details: at 0.1 µM
[16] = molecular target: ALK tyrosine kinase receptor (Homo sapiens) (UniProt Q9UM73); details: at 1 µM
[17] = molecular target: Tyrosine-protein kinase ABL2 (Homo sapiens) (UniProt P42684); details: at 0.1 µM
[18] = molecular target: Tyrosine-protein kinase ABL2 (Homo sapiens) (UniProt P42684); details: at 1 µM
[19] = molecular target: Tyrosine-protein kinase receptor UFO (Homo sapiens) (UniProt P30530); details: at 0.1 µM;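 further: values are mean percent inhibition of AXL from the GSK PKIS screen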
[20] = molecular target: Serine/threonine-protein kinase PAK 6 (Homo sapiens) (UniProt Q9NQU5); details: at 1 µM;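 further: values are mean percent inhibition of PAK6 kinase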
Sequence of Serine/threonine-protein kinase PAK 6 (Homo sapiens) (Q9NQU5 whole entry, looked up): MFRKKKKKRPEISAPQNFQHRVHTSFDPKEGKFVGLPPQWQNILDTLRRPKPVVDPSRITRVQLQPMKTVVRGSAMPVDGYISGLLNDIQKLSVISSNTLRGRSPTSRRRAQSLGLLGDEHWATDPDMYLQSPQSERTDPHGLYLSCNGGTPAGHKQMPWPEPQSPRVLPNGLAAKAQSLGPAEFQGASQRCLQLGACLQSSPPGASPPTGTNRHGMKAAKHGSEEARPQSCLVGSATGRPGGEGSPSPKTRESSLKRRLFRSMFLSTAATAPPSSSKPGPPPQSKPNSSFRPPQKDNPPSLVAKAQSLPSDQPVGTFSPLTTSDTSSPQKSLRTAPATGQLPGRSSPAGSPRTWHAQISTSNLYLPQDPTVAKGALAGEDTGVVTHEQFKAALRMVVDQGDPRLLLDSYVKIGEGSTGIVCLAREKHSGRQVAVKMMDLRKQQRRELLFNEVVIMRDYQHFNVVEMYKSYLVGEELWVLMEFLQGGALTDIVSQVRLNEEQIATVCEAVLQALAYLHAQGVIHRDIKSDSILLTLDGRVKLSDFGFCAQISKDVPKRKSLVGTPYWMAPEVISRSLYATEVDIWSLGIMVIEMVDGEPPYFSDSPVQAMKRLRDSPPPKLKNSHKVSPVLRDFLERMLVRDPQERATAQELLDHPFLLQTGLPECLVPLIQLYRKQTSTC

Sequence of ALK tyrosine kinase receptor (Homo sapiens) (Q9UM73 19-1620 limits assumed): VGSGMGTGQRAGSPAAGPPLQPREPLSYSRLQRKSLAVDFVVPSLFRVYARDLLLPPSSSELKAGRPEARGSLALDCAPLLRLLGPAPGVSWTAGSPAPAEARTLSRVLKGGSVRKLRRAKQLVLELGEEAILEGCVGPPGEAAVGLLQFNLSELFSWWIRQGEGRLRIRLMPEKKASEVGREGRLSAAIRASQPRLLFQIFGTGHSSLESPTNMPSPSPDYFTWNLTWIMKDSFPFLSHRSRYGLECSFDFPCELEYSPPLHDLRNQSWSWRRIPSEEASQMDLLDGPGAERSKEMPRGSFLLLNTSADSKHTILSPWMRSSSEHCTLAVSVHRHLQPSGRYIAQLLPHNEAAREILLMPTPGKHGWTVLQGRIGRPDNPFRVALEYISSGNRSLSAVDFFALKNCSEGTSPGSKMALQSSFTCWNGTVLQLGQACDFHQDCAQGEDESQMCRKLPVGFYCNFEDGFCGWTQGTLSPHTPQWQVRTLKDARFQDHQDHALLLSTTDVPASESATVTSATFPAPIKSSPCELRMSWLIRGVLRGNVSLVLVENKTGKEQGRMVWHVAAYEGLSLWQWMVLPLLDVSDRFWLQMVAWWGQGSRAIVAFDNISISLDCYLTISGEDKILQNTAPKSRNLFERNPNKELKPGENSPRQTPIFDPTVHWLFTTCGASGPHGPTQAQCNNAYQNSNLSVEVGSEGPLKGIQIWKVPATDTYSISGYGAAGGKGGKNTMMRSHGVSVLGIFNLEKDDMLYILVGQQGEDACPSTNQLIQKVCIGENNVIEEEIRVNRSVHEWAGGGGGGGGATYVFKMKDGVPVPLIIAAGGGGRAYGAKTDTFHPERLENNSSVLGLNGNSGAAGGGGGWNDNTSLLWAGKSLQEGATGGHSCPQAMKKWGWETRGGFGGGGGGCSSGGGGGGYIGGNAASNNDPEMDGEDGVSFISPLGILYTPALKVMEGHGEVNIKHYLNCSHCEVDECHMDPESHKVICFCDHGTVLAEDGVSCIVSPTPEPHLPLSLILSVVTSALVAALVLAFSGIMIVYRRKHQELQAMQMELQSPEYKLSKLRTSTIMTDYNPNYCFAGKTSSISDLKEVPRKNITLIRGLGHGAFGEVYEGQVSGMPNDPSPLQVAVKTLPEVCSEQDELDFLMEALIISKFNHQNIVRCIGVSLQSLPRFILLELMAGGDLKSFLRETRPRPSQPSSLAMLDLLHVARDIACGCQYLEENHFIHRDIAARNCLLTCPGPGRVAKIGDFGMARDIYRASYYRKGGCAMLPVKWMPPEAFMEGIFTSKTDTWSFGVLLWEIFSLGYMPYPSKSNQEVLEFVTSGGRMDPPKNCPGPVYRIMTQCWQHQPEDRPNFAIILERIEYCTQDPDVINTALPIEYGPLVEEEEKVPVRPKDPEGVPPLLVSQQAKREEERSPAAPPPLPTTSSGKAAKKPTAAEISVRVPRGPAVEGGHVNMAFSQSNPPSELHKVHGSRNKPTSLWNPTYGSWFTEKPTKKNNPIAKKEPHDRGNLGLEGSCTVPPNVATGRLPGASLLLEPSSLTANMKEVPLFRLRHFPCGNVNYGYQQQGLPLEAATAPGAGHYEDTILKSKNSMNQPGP
Sequence of Tyrosine-protein kinase receptor UFO (Homo sapiens) (P30530 whole entry): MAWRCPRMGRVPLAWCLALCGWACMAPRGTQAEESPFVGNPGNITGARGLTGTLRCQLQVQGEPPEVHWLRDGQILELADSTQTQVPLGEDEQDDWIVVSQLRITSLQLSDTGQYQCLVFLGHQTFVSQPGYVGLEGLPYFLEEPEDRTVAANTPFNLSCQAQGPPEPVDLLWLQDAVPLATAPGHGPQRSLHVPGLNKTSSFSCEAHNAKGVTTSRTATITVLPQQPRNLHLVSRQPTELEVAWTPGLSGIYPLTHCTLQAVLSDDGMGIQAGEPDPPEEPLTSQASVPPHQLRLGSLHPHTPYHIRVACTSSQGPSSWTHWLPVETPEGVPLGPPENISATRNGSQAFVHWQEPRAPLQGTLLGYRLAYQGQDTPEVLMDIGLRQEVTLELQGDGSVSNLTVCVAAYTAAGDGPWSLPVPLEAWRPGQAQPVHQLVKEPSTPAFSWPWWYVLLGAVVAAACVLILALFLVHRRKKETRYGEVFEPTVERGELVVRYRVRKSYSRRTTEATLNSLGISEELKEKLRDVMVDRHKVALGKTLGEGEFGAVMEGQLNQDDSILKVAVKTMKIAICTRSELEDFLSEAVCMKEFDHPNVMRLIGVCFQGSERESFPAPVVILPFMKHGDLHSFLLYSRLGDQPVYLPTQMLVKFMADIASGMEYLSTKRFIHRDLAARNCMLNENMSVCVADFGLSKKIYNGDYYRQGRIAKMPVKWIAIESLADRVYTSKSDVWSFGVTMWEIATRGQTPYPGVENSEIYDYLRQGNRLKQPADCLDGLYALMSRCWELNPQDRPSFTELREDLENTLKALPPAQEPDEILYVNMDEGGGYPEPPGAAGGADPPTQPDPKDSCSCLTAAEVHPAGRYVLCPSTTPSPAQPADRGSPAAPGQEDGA
Sequence of Tyrosine-protein kinase ABL2 (Homo sapiens) (P42684 whole entry): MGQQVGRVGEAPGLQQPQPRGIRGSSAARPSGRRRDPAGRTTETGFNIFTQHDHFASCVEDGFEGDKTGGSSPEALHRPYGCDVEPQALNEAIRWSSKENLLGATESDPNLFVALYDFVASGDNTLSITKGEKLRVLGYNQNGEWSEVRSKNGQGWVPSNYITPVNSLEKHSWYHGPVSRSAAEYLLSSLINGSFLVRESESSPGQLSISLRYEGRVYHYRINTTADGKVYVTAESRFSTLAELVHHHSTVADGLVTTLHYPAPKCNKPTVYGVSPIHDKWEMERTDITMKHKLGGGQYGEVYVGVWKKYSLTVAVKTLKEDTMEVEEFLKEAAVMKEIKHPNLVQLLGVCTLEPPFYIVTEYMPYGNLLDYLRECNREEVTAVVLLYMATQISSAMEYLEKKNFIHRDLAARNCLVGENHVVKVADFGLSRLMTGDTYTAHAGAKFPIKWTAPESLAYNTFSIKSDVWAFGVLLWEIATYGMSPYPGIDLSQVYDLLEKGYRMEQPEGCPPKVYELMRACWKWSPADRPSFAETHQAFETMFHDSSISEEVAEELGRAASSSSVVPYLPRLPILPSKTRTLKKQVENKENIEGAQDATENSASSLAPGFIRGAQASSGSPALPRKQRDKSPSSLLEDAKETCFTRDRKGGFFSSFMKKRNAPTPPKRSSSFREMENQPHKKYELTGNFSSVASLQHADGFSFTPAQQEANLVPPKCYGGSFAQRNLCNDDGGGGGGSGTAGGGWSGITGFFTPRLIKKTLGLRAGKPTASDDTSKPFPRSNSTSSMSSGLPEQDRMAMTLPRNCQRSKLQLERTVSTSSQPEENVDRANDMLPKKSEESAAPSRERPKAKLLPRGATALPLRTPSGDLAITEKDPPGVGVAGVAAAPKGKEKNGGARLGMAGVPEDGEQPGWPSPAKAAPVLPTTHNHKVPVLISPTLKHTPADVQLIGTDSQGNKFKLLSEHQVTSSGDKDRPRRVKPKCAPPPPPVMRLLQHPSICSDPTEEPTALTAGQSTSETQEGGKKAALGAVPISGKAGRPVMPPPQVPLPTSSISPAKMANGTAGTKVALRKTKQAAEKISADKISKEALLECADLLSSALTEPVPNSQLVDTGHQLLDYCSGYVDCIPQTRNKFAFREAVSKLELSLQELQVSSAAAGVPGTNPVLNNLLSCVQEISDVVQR

SMILES	inhibition [1] [%]	inhibition [2] [%]	inhibition [3] [%]	inhibition [4] [%]	inhibition [5] [%]	inhibition [6] [%]	inhibition [7] [%]	inhibition [8] [%]	inhibition [9] [%]	inhibition [10] [%]	inhibition [11] [%]	inhibition [12] [%]	inhibition [13] [%]	inhibition [14] [%]	inhibition [15] [%]	inhibition [16] [%]	inhibition [17] [%]	inhibition [18] [%]	inhibition [19] [%]	inhibition [20] [%]
Nc1nc(-c2ccc3c(c2)C(=Cc2cc(Br)c(O)c(Br)c2)C(=O)N3)cs1	-0.02	6.46	0.77	4.36	-0.05	4.99	2.23	6.93	-0.15	1.95	-2.03	7.8	0.56	12.7	-1.31	1.3	0.45	9.86	0.81	–
NC(=O)c1cccc(Nc2nccc(Nc3cccc4[nH]ncc34)n2)c1	76.9	95.5	82.2	96.7	77.9	95.7	73.5	95.4	3.14	25.4	84.1	98.5	70.2	84.9	-0.3	15.4	69.1	88.6	4.05	0.17
Cc1ccc(NC(=O)c2ccnc(N3CCCC3)c2)cc1-c1ccc(C(=O)NCC2CC2)cc1	1.9	5.48	3	2.43	0.54	9.12	2.92	12.4	0.94	2.61	2.64	3.85	-0.85	4.81	0.36	5.33	-0.85	7.46	-7.11	-7.72
COc1ccc(COc2ccc(Cc3cnc(N)nc3N)cc2OC)cc1	1.25	–	0.76	-1.33	3.17	-0.65	2.23	-0.16	-0.36	-2.04	3.15	0.75	3.16	7.34	-0.54	0.01	3.27	5.98	4.25	-2.29
CCn1c(-c2nonc2N)nc2c(N3CCCC3)nccc21	-0.9	-0.63	0.1	-1.53	1.28	-0.55	1.69	-0.47	-0.16	0.72	-1.15	2.07	-1.74	0.66	-1.38	-2.28	0.18	7.36	0.14	0.23
CCn1c(-c2nonc2N)nc2cncc(C(=O)N3CC[C@H](N)C3)c21	3.58	2.43	5.83	2.94	2.2	-0.9	4.86	2.19	2.09	3.27	2.94	3.51	4.28	4.33	3.95	3.52	5.33	7.29	-5.66	3.33
COc1ccccc1Nc1ncc(-c2ccccc2)o1	3.77	8	6.53	15.2	2.78	10.8	5.47	9.74	2.77	5.84	4.71	13.7	8.63	14.1	4.54	9.47	7.08	11.2	-6.45	-9.8
Cc1nn(C)c2cc(N(C)c3ccnc(Nc4cccc(S(N)(=O)=O)c4)n3)ccc12	27.9	73.7	58.2	90	58.2	90.2	45.7	85.4	20.3	68.1	45.3	84.5	28.3	74.9	3.45	19.2	30.2	74.4	-2.86	-9.82
Fc1cccc(COc2ccc(Nc3ncnc4cc(-c5ccc[nH]5)sc34)cc2Cl)c1	1.82	7.42	3.38	5.8	0.9	5.26	2.05	6.45	0.63	5.41	3.92	8.02	0.53	10.7	-2.31	2.96	3.02	9.41	-2.49	–
CC1=C(C(=O)Nc2ccc3[nH]ncc3c2)C(c2ccc3ccccc3c2)CC(=O)N1 (configuration not stated)	2.56	3.94	3.48	12.3	3.47	14.9	3.89	17.1	5.08	22.1	4	5.47	2.85	7.38	2.78	7.11	3.07	8.71	-2.62	-2.6
O=C1NC(=O)C(c2cccc(Cl)c2)=C1Nc1ccc(O)c(Cl)c1	0.46	-0.55	1.43	1.01	-0.1	1.15	-0.15	2.63	1.14	-0.11	-0.8	2.65	2.51	7.89	0.73	4.45	2.29	8.28	0.38	-3.45

Reference: ChEMBL document CHEMBL1961873, “Compounds: GSK PKIS; Assays: Nanosyn kinase panel” (2012)
